The structures appear in SMILES notation. Records with an inconclusive call do not appear. Unmarked numbers belong to inactive results. Activity calls are given as the source filed them. The call rests on the fitted dose curve; in most records, active means well fitted inhibition curve with a large enough effect; inconclusive means small, poorly fitted or top-dose-only effect; inactive means flat fitted curve, though single readings scatter.

The values that follow come from PubChem BioAssay (NCATS).
On the % scale 0 is the no-effect control and ±100 the full control effect; potency means the concentration at half of the fitted maximal effect.

The target of this experiment is Voltage-gated inwardly rectifying potassium channel KCNH2 (Homo sapiens) (UniProt Q12809). The experiment can be described thus: qHTS Assay for Small Molecule Inhibitors of the Human hERG Channel Activity (AID 588834).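 Further: lower thallium flux fluorescence means stronger hERG block; nearly all actives have a fitted effect of over 50% in size.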 On activity change, negative = inhibition: top concentration of the series differs between compounds. The following applies: U2OS BacMam hERG, FluxOR thallium flux fluorescence; series mostly up to 46.1 µM; activity change, negative = inhibition: at the top concentration. An excerpt: NIH Chemical Genomics Center [NCGC]
Sequence of Voltage-gated inwardly rectifying potassium channel KCNH2 (Homo sapiens) (Q12809 whole entry, looked up): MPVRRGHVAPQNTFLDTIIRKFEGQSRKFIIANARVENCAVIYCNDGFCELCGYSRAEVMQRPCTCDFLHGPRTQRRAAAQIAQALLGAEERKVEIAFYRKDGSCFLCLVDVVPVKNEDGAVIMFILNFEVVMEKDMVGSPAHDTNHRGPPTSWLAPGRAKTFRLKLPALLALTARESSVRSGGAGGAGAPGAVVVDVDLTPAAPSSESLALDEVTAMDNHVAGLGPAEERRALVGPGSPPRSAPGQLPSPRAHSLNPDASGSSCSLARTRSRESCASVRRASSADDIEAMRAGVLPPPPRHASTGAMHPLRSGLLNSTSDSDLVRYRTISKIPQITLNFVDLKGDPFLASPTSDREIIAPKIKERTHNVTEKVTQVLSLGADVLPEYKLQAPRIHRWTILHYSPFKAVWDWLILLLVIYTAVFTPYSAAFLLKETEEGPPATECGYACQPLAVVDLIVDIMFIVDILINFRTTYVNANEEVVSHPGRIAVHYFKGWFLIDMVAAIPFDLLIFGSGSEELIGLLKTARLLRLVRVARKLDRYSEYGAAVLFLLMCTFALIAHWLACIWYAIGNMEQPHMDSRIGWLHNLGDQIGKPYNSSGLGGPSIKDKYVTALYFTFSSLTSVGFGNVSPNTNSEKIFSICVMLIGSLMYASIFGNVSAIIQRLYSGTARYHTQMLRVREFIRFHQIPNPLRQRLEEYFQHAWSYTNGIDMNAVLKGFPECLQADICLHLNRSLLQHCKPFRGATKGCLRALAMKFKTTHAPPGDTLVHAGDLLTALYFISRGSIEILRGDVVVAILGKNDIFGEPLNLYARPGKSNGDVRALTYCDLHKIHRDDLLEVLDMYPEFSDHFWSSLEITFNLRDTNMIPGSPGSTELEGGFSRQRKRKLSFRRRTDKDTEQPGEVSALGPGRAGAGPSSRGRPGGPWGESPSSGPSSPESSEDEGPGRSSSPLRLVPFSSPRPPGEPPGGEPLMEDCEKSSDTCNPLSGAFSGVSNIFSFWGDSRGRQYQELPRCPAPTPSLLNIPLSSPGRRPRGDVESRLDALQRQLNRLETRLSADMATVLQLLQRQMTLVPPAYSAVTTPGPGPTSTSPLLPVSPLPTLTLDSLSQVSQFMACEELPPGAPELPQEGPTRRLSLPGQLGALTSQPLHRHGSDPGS
National Institutes of Environmental Health Sciences [NIEHS]
National Toxicology Program [NTP]
We have developed a 1536-well cell-based assay for quantitative high throughput screening (qHTS) to determine in vitro hERG channel blockage as a measure of cardio toxicity with small molecules. This particular assay uses the U2OS cell line which is derived from human osteosarcoma.
NCGC Assay Protocol Summary:
HERG assay (FluxORTM thallium flux assay) was initially developed by Invitrogen/Molecular Probes, and then miniaturized into 1536-well plate in a homogeneous format by NCGC. This assay measures the activity of potassium channel using thallium dye (FluxOR) flux as surrogate measurement for potassium into the cells with a FDSS-7000 kinetic plate reader (Hamamatsu Corp., Hamamatsu City, Japan). The hERG ion channel is transduced into mammalian cells (U2OS) using a baculovirus (Bacmam) construct harboring the hERG K+ ion channel. So far we screened LOPAC1280 library (Sigma), the NTP collection of 1408 compounds, and the NCGC Pharmaceutical Collection (NPC), in which many well defined HERG blockers are present. The rank order potencies of many of these compounds are similar to that of other HERG assays (membrane potential, Rb+ flux, patch clamp, etc). This quick and homogeneous assay is also found to be sensitive, specific, and robust.
Using the FluxORTM thallium flux assay, the activity of potassium channel using thallium dye (FluxOR) flux as surrogate measurement for potassium into the cells was measured in the U2OS cell line transduced with hERG K+ ion channel using a baculovirus (Bacmam) using Opti-MEM medium (Invitrogen) containing 2% fetal calf serum (FCS, HyCone) following loading buffer addition, compound treatment for around 10 minutes and finally adding stimulation buffer. The assay was performed in black clear Kalypsys 1536-well plates. In the screen, Astemizole was used as positive controls. Library compounds were measured for their ability to cause hERG channel blockage in the cell line, as reflected by a decrease in fluorescence intensity, in a concentration-dependent manner. […] AC50 values were determined from concentration-response data modeled with the standard Hill equation.
qHTS protocol for hERG-U2OS cellular assay
[Step] [Parameter] [Value] [Description]
1. Day 1: Replace medium in 70-80% confluent T225 flask with 2.5 mL of hERG-BacMam virus plus 12.5 mL of phosphate buffered saline (PBS) (corresponding roughly to a multiplicity of infection ratio of 100 virus particles/cell)
2. Incubation: 4 hrs @ room Temperature in Dark
3. Reagent; Remove virus; wash once with 25 ml DPBS
4. Reagent; 35 ml culture medium
5. Incubation; 37 °C overnight
6. Day2: Reagent; 3 uL; 2000 U2OS cells/well
7. Time; 4 hr; 37 °C incubation
8. Loading buffer; 1 uL; 0.7X;
9. Incubation: 1hr @ RT in Dark.
12. Time; 10min; 37 °C incubation
13. Read fluorescence Intensity on FDSS for 10 Sec with 1 sec interval
14. Reagent; 1 uL; stimulation buffer
15. Read fluorescence Intensity on FDSS for 2 min with 1 sec interval
16. Detection; Fluorescence Intensity; FDSS
On to `CCC1(c2ccccc2)C(=O)NC(=O)NC1=O`, for which the “activity change, negative = inhibition” value is 5.96%.

On to `C[C@]12CC[C@H]3[C@@H](CCC4=C(O)C(=O)CC[C@@H]43)[C@@H]1CC[C@@H]2OC(=O)CCC1CCCC1`, for which the “activity change, negative = inhibition” value was -12.4%.

On to `O=[N+]([O-])c1ccccc1`, for which the Potency result was “inactive”.

For `N[C@@]1(C(=O)O)CC[C@@H](C(=O)O)C1`, the “activity change, negative = inhibition” value is 1.22%.

Turning to `CC1(C(=O)O)C2CCC(O2)C1(C)C(=O)O` (stereo not given), the “activity change, negative = inhibition” value was 1.78%.

In the case of `C[Se]C[C@H](N)C(=O)O`, the “activity change, negative = inhibition” value was 0.222%.

For the compound `C[N+](C)(C)CC#CCOC(=O)Nc1cccc(Cl)c1`, the “activity change, negative = inhibition” value was -1.65%.

For the compound `CCCC(=O)OC(C(Cl)(Cl)Cl)P(=O)(OC)OC` (stereo not given), the “activity change, negative = inhibition” value is 26.9%.

Take `CC(Cc1ccc(OCC(=O)O)cc1)NCC(O)c1cccc(Cl)c1` (stereo not given): the “activity change, negative = inhibition” value is -23.7%.

`O=CC=O`: the Potency result is “inactive”.

As for `C[C@H]1CC[C@]2(NC1)O[C@H]1C[C@H]3[C@@H]4CC[C@H]5C[C@@H](O)CC[C@]5(C)[C@H]4CC[C@]3(C)[C@H]1[C@@H]2C`, the “activity change, negative = inhibition” value is 11%.

As for `C=CCN=C=S`, the Potency result is “inactive”.

For the compound `NCC(O)c1cccc(O)c1` (stereo not given), the “activity change, negative = inhibition” value was 2.84%.

Turning to `[N-]=[N+]=CC(=O)OCC(N)C(=O)O` (stereo not given), the “activity change, negative = inhibition” value was 30.8%.

As for `Cc1ccccc1-n1c(CF)nc2ccc(N)cc2c1=O`, the “activity change, negative = inhibition” value is 8.42%.

For `O=c1ccc2cc(O[C@@H]3O[C@H](CO)[C@@H](O)[C@H](O)[C@H]3O)c(O)cc2o1`, the “activity change, negative = inhibition” value is -9.33% [at 20.6 µM].

For `COc1cc2c(cc1OC)[C@@]13CCN4CC5=CCO[C@H]6CC(=O)N2[C@H]1[C@H]6[C@H]5C[C@H]43`, the “activity change, negative = inhibition” value is -12.5%.

As to `CCCn1c(=O)c2[nH]c(C3CCCC3)nc2n(CCCOC(=O)c2ccc(S(=O)(=O)F)cc2)c1=O`, the Potency is 14.1 µM (active).

Take `COC1=CC=C2[C@H]3Cc4ccc(OC)c5c4[C@@]2(CCN3C)[C@H]1O5`: the “activity change, negative = inhibition” value is -2.06% [at 20.6 µM].

Turning to `CCOC(=O)c1ccccc1C(=O)OCC`, the Potency entry was “inactive”.

On to `NC(C(=O)O)c1cc(=O)[nH]o1` (stereo not given), for which the “activity change, negative = inhibition” value was 7.78%.

Regarding `O=C1CCO1`, the Potency result is “inactive”.

Consider `O=[N+]([O-])c1cc(I)c(O)c(I)c1`, for which the “activity change, negative = inhibition” value was -15.6%.

Regarding `CCCCCCCCOC(=O)c1ccccc1C(=O)OCCCCCCCC`, the Potency entry was “inactive”.

Take `C=CCN1CCC23c4c5ccc(O)c4O[C@H]2C(=O)CC[C@@]3(O)C1C5` (stereo not given in full): the “activity change, negative = inhibition” value was 16.5%.

Turning to `Cc1cc(C)cc(C(=O)OC2C[C@H]3CC[C@@H](C2)N3C)c1` (stereo not given in full), the Potency is 3.98 µM (active).

On to `c1csc(C2(N3CCCCC3)CCCCC2)c1`, for which the “activity change, negative = inhibition” value was -9.59%.

Take `CCOc1ccc2c3c1O[C@H]1[C@@H](O)C=C[C@H]4[C@@H](C2)N(C)CC[C@@]341`: the “activity change, negative = inhibition” value was -1.99%.

On to `O=C(CCl)c1ccc(Oc2ccc(C(=O)CCl)cc2)cc1`, for which the “activity change, negative = inhibition” value was 1.33%.

Consider `C/C(=C\c1csc(C)n1)[C@@H]1C[C@@H]2O[C@]2(C)CCC[C@H](C)[C@H](O)[C@@H](C)C(=O)C(C)(C)[C@@H](O)CC(=O)O1`, for which the “activity change, negative = inhibition” value was -4.89%.

As for `CC(=O)OCC(=O)[C@H]1CC[C@H]2[C@@H]3CC[C@H]4C[C@H](O)CC[C@]4(C)[C@H]3C(=O)C[C@]12C`, the “activity change, negative = inhibition” value is 2.83% [at 20.6 µM].

On to `O=C1CCCCC1CN1CCCCC1` (stereo not given), for which the “activity change, negative = inhibition” value is 28.3%.

As for `COc1ccc2c(c1)C13CCCCC1C(C2)N(C)CC3` (stereo not given), the “activity change, negative = inhibition” value was -27.6%.

As for `Cc1[nH]c2ccc(O)cc2c1CCN`, the “activity change, negative = inhibition” value is 0.774%.

With `NC(Cc1cc(O)c(O)cc1O)C(=O)O` (stereo not given), the “activity change, negative = inhibition” value is 3.54%.

In the case of `O[C@H]1[C@H]2[C@H](O)CCCN2C[C@H]1O`, the “activity change, negative = inhibition” value was 3.66%.

As to `Clc1cc(I)cc(Cl)c1NC1=NCCN1`, the “activity change, negative = inhibition” value is -28.8%.

On to `C=CC[C@]1(O)CC[C@H]2[C@@H]3CCC4=CCCC[C@@H]4[C@H]3CC[C@@]21C`, for which the “activity change, negative = inhibition” value is -15.7%.

For `COC1=CC(=O)O[C@@H](/C=C/c2ccccc2)C1`, the “activity change, negative = inhibition” value was 2.54% [at 92.2 µM].

Consider `CC(C)(C)c1o[nH]c(=O)c1CC(N)C(=O)O` (stereo not given), for which the “activity change, negative = inhibition” value is 9.52%.
